Shown are actives, neighbours in structure and some others; about 19% of the full set was active somewhere.
IL1B secr inh: qHTS for Inhibitors of Inflammasome Signaling: IL-1-beta AlphaLISA Primary Screen; THP-1 LPS/ATP IL-1B secretion, AlphaLISA, 16 h; hits give low values; activity change, % at 57.5 µM; 360,000 compounds, 4.7% hits; in the data active = activity change below about -50%; inconclusive = mostly about -30% to -49%; also: % is scaled to controls: 0 for no effect and ±100 for the full control effect
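Secreted IL-1B measured by AlphaLISA bead assay after 16 h compound exposure of THP-1 cells; compounds (final up to 57.5 uM) added 1 h before LPS (250 ng/mL) and ATP (1.25 mM) stimulation; lower signal means less secretion.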
HepG2 viability: qHTS for Inhibitors of TGF-b: Cytotox Counterscreen; HepG2 CAGA-GFP viability, ATP luminescence, 18 h; 410,000 compounds, 0.76% hits; Potency, µM (series often up to 46.1 µM), without a hit: at the top dose activity change, negative = cytotoxicity, usual class: cytotoxic; also: potency is read from the fitted curve at half-maximal effect
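CellTiter-Glo luminescence gave cytotoxicity after 18 hours at 37 degrees C. The cells were HepG2 CAGA-GFP in 1% FBS DMEM, stimulated with 500 pg/mL TGF-beta after compound addition. %Activity was normalised to no-cell wells (complete cell-killing) and DMSO (no toxicity), and curves were fitted and classified.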
DT40 TDP1 CPT: qHTS for Inhibitors of human tyrosyl-DNA phosphodiesterase 1 (TDP1): qHTS in cells in presence of CPT | chicken DT40 Tdp1-/-;hTDP1 cells + 20 nM CPT, ATP luminescence, 48 h | Potency, µM (top dose mostly 46.2 µM), for inactives: at the top dose activity change, negative = growth inhibition, most hits filed as inhibitors | 420,000 compounds, 12% hits | AID 686979, 2013; also: potency is read from the fitted curve at half-maximal effect; % is scaled to controls: 0 for no effect and ±100 for the full control effect; nearly all actives have a fitted effect of over 55% in size
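Chicken DT40 Tdp1-/- cells complemented with human TDP1, 400 cells/well, exposed to compounds plus 20 nM camptothecin for at least 48 h at 37 C; viability read as ATP content by CellTiter-Glo luminescence.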
S-ASM inh: Inhibitors of Secretory Acid Sphingomyelinase (S-ASM): qHTS; placental ASM, HMU-PC fluorogenic substrate, 60 min; Potency, µM (highest dose often 57.5 µM), inactives show at the highest dose activity change, negative = inhibition, actives largely listed as inhibitors; 340,000 compounds, 0.006% hits; also: potency is read from the fitted curve at half-maximal effect
Target sequence (P17405 47-631 limits assumed): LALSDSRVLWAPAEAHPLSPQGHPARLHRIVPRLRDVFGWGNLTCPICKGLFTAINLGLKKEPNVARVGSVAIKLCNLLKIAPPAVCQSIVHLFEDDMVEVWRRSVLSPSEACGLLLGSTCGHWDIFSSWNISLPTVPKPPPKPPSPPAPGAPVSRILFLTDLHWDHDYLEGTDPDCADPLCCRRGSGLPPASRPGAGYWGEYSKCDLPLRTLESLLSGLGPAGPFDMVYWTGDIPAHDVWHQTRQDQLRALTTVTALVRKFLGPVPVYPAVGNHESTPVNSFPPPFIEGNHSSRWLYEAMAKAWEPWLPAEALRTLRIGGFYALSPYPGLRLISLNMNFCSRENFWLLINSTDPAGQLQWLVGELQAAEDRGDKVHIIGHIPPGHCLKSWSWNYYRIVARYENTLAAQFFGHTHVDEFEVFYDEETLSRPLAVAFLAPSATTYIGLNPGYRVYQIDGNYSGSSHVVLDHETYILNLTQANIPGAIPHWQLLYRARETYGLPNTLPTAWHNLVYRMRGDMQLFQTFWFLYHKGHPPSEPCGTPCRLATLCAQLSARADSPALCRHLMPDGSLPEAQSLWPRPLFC
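Human placenta-derived ASM preincubated with compound 10 min at room temperature, then reacted with 9 uM (final) fluorogenic HMU-PC substrate for 60 min at 37 C. Stop solution raises pH to 10; fluorescence read at Ex 386/Em 447 nm.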
TDP1 cell noCPT: qHTS for Inhibitors of human tyrosyl-DNA phosphodiesterase 1 (TDP1): qHTS in cells in absence of CPT | DT40 Tdp1-/- hTDP1 cells, no CPT, ATP luminescence, 48 h | Potency, µM (highest dose often 46.2 µM), inactives show top-dose activity change, negative = growth inhibition, actives largely listed as inhibitors | 420,000 compounds, 15% hits | AID 686978, 2013; also: potency is read from the fitted curve at half-maximal effect; % is scaled to controls: 0 for no effect and ±100 for the full control effect; nearly all actives have a fitted effect of over 55% in size
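Stably hTDP1-transfected Tdp1-null chicken DT40 cells were treated with library compounds minus camptothecin and grown for at least 48 hr at 37 °C, after which cellular ATP was quantified by luminescence.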
TGFb inhibitor: qHTS for Inhibitors of TGF-b. HepG2 CAGA-GFP TGF-b/SMAD3 reporter, GFP fluorescence, 18 h; TGF-beta stimulated, 500 pg/mL final. Potency, µM (series often up to 46.1 µM), without a hit: at the highest dose activity, negative = inhibition, hits mostly inhibitors. 410,000 compounds, 1.2% hits. AID 588855, 2011; also: potency is read from the fitted curve at half-maximal effect; % is scaled to controls: 0 for no effect and ±100 for the full control effect; nearly all actives have a fitted effect of over 65% in size
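Inhibition was scored as loss of TGF-beta-induced (500 pg/mL final, 18 hours, 37 degrees C) GFP in HEPG2 cells carrying a CAGA-GFP reporter, in DMEM with 1% FBS. Well GFP was summed per cell; Activity was normalised to unstimulated and stimulated DMSO wells, then concentration-response fitting.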
Active calls of the source: *; i = inactive; ? = inconclusive; . = not tested or not shown. Unless noted, calls follow the shape of the dose curve; as a rule, active = well fitted curve in the direction sought with a large enough effect; inconclusive = small, poorly fitted or top-dose-only effect, or another doubt; inactive = no such curve, though single readings can be large; an effect the other way counts as inactive or inconclusive.

SMILES	IL1B secr inh	HepG2 viability	DT40 TDP1 CPT	S-ASM inh	TDP1 cell noCPT	TGFb inhibitor
Cc1ccc2c(c1)N(C)/C(=C/c1cccc[n+]1C)S2	-88*	11µM*	3.7µM*	-3%	0.52µM*	-2%
Cn1c(=O)c2c(nc(NCc3ccco3)n2CCc2ccccc2)n(C)c1=O	-18	3%	7.3µM*	-2%	6.5µM*	?
Cc1ccc2c(c1)cc1c(=O)n(Cc3cccc(Cl)c3)nc(C)n12	.	-7%	?	.	?	5%
CC1=C(C(=O)OC2CCCCCC2)C(c2ccc(Cl)cc2)CC(=O)N1 (centres undefined)	.	-67%	?	.	?	?
CCN(CC)c1ccc(S(=O)(=O)Nc2cc(Cl)ccc2Cl)cc1NC(=S)NC(=O)C1CCCC1	-50*	2%	?	-8%	?	?
COc1cc(C)ccc1OCCSc1nc2ccc(NC(C)=O)cc2s1	.	-29%	?	.	21µM*	-1%
Cc1cccc(OCC(=O)NCc2ccc(F)cc2)c1	-1	-13%	-9%	-2%	16%	-13%
CN(C)c1ccc(/C=C2\C=Nc3ccccc32)cc1	.	-40%	?	.	?	?
CC1(C(=O)NC2CCCCCCC2)CCC(=O)N1CCN1CCOCC1 (centres undefined)	7	15%	-3%	0%	6%	7%
CCn1c(=O)cc(SCC(=O)NCc2ccc(Cl)cc2)c2ccccc21	.	3%	10µM*	.	21µM*	-1%
CC(C)(C)c1ccc(C(=O)N/C(=C/c2cccs2)C(=O)NCc2ccco2)cc1	-68*	5%	?	-8%	?	8%
c1ccc(-c2sc3ccccc3c2-c2ccc(OCCN3CCCC3)cc2)cc1	?	11µM*	21µM*	-27%	15µM*	?
CCOc1ccc(NC(=O)Cc2ccccc2)cc1	-7	3%	-3%	3%	?	0%
COc1ccc(S(=O)(=O)N2CCN(CC(=O)Nc3c(C)n[nH]c3C)CC2)cc1OC	-3	-8%	10%	-1%	2%	12%
CN(C(=O)c1ccc(NC(=O)Cc2ccc(NC(=O)C3CCCN(C(=O)C4CCCC4)C3)cc2)cc1)C1CC1 (centres undefined)	-11	3%	-21%	0%	-24%	-1%
COc1ccc(NC(=S)N2CCC(Cc3ccccc3)CC2)cc1OC	20	1%	?	-1%	?	-15%
Cc1ccc(S(=O)(=O)Nc2cccc(-c3ccc(N4CCCCCC4)nn3)c2)cc1C	-3	-52%	?	-7%	23µM*	-26%
CCc1cc(CNC(=O)c2ccc3nc(Cc4ccc(OC)c(OC)c4)oc3c2)on1	5	-14%	23µM*	0%	?	-10%
CCCCCCCCn1c2c(c(=N)c3ccccc31)CCC2	-96*	-22%	0.41µM*	-14%	0.41µM*	?
COc1cc(OC)cc(C(=O)N2CCCc3ccccc32)c1	-24	-21%	16µM*	4%	?	-6%
CC(C)NC(=O)N1Cc2cc(C(=O)NC3CCCC3)nc(-c3cccc(-c4cccnc4)c3)c2[C@H]1CCO	-17	.	?	.	?	.
CCOC(=O)c1sc(Nc2cccc(Cl)c2)nc1C	-87*	-38%	-13%	1%	?	?
CC(C)OCCCn1c(-c2ccco2)nc2nc3ccccc3nc21	-17	-6%	?	i	23µM*	33%
Cc1ccccc1S(=O)(=O)N1[C@@H](c2ccccc2)C(C(=O)O)=CC[C@H]1c1ccc(Cl)cc1	13	-12%	-9%	0%	-10%	?
